Compounds with a hit are over-represented: about 9.3% of the library has one in this group of screens.
Vaccinia mCherry: qHTS for Stage-Specific Inhibitors of Vaccinia Orthopoxvirus: mCherry Reporter Primary qHTS. Vaccinia virus mCherry reporter infection, fluorescence. Potency, µM (titrated, usually from 36.5 µM), most hits filed as inhibitors. hit rate 0.63% among 310,000. AID 720579, 2013; calls by dose curve; tested in A549 cells; also: nearly all actives have a fitted effect of over 35% in size
HCMV inh: qHTS Assay for inhibitors of the human cytomegalovirus (HCMV). activity change, negative = inhibition, % at 57.5 µM. hit rate 4.5% among 410,000. HFF cells, HCMV-luciferase reporter, 72 h; hits give low values; in the data active = activity change below about -60%; inconclusive = no clear call, values can overlap the other calls; inactive = above about -39%
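Two-dose cell screen: HFF monolayers treated with compounds and infected with luciferase-expressing HCMV at 1 PFU/cell, 72 h at 37C, then lysed for luciferase measurement.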
FMDV antiviral: High Throughput Screening for Foot and Mouth Disease Virus Antivirals; FMDV antiviral cell-based qHTS; Potency, µM (series often up to 57.9 µM), most hits filed as inhibitors; hit rate 1.2% among 410,000; AID 1159524, 2015; calls by dose curve; tested in HEK293T cells; also: read-out not given here; nearly all actives have a fitted effect of over 45% in size
VACV Venus inh: qHTS for Stage-Specific Inhibitors of Vaccinia Orthopoxvirus: Venus Reporter Primary qHTS | AID 720580, 2013 | Potency, µM (top dose mostly 36.5 µM), actives largely listed as inhibitors | Vaccinia virus Venus reporter expression, fluorescence | hit rate 0.46% among 330,000; calls by dose curve; tested in A549 cells; also: nearly all actives have a fitted effect of over 30% in size
HCV inhibitor: qHTS Assay for Inhibitors of Hepatitis C Virus (HCV); Potency, µM (doses to about 41.8 µM), most hits filed as inhibitors; hit rate 3.4% among 340,000; AID 651820, 2012; Huh7.5.1 HCVcc-Cre infection, luciferase reporter, 44 h
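A cell-based infection assay in which seeded cells (1,000 per well) receive test compound after 4 h, are inoculated with HCVcc-Cre at approximately 0.5 moi, and are incubated 44 h before luminescence detection.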
Sm TGR block: qHTS Assay for the Inhibitors of Schistosoma Mansoni Peroxiredoxins; purified TGR, DTNB reduction, TNB absorbance 405 nm; Potency, µM (highest dose often 114 µM), most hits filed as inhibitors; hit rate 3% among 360,000; also: nearly all actives have a fitted effect of over 60% in size
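First, TGR (20 nM dispensed) and NADPH were mixed with compound. Second, a 15 min room-temperature incubation followed. Third, further NADPH and then DTNB were added to start the reaction. Finally, TNB absorbance was monitored kinetically.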
Large screens that a line does not name were inactive. Unless noted, calls follow the shape of the dose curve; as a rule, active = well fitted curve in the direction sought with a large enough effect; inconclusive = small, poorly fitted or top-dose-only effect, or another doubt; inactive = no such curve, though single readings can be large; an effect the other way counts as inactive or inconclusive.

O=C(Nc1cccc(NC(=O)c2ccccc2Cl)c1)c1ccc([N+](=O)[O-])o1	Vaccinia mCherry 7.9µM, HCMV inh -98, VACV Venus inh inconclusive, HCV inhibitor 10µM, Sm TGR block inconclusive
COc1cccc(C(=O)NC(=S)Nc2ccc(N3CCCC3)cc2)c1	FMDV antiviral inconclusive, HCV inhibitor inconclusive, Sm TGR block inconclusive (no result: Vaccinia mCherry)
O=S(=O)(NCC1CCCN(Cc2ccccc2O)C1)c1cccc2cccnc12 (stereo unspecified)	Sm TGR block inconclusive (no result: HCV inhibitor)
S=C(Nc1ccc(Cl)cc1)c1nc2ccccc2s1	none (no result: Vaccinia mCherry)
Nc1c(Cl)ncnc1NCCc1ccc(O)cc1	Vaccinia mCherry inconclusive, HCMV inh -70, HCV inhibitor 6.3µM
Cc1ccc(S(=O)(=O)/N=C(/Nc2cccc(O)c2)c2ccccc2)cc1	HCV inhibitor 11µM
CC1(C)CC(=O)C2=C(C1)N(Cc1ccco1)C(=O)C2(NC(=O)c1cccnc1)C(F)(F)F (stereo unspecified)	Sm TGR block 20µM (no result: Vaccinia mCherry, VACV Venus inh)
O=C(CN1CCC(Cc2ccccc2)CC1)N1CCc2ccccc2C1	HCV inhibitor inconclusive
Cc1noc(C)c1CSc1nc2ccccc2c(=O)n1-c1ccccc1	FMDV antiviral inconclusive, HCV inhibitor 4µM (no result: Vaccinia mCherry)
Cc1nnc(SCc2nnc(-c3cccs3)o2)n1Cc1ccccc1	none
S=C(NCc1ccco1)Nc1cccc(Cl)c1Cl	Sm TGR block 7.9µM
COc1ccc(NC(=O)c2ccc(S(=O)(=O)NCc3cccnc3)cc2)cc1	HCV inhibitor inconclusive
c1csc(-c2csc3ncnc(NCCCN4CCOCC4)c23)c1	HCMV inh -67, FMDV antiviral inconclusive, HCV inhibitor inconclusive, Sm TGR block inconclusive (no result: Vaccinia mCherry, VACV Venus inh)
CCOc1ccccc1CNC(=O)C1CCN(C(=O)N2CC(C)Oc3ccc(C)cc32)CC1 (stereo unspecified)	FMDV antiviral inconclusive, HCV inhibitor inconclusive
CCOc1ccc(C(=O)/C=C/c2ccc(OC)c(OC)c2)cc1	FMDV antiviral inconclusive, HCV inhibitor inconclusive (no result: Sm TGR block)
CN1C(=O)C(=Cc2ccc(OCCN(C)c3ccccn3)cc2)C(=O)N(C)C1=O	none (no result: Vaccinia mCherry, VACV Venus inh)
CCN(Cc1ccccc1)C(=O)CN1C(=O)COc2ccc(S(=O)(=O)N3CCCCCC3)cc21	HCMV inh -77
Cc1onc(-c2ccccc2)c1C(=O)N/N=C/c1cc(Br)c(Br)o1	FMDV antiviral 25µM
OC(c1ccc(F)cc1)c1nc(-c2cc3ccccc3o2)cs1 (stereo unspecified)	none (no result: HCV inhibitor, Sm TGR block)
C/C(=N\NC(=S)Nc1ccc(C)c(C)c1)c1ccc(N2CCOCC2)cc1	HCMV inh -61, HCV inhibitor inconclusive (no result: Vaccinia mCherry, VACV Venus inh)
O=C(NCc1ccccc1CN1CCCC1)c1ccc(S(=O)(=O)Nc2ccccc2F)cc1	Vaccinia mCherry inconclusive, HCMV inh -75 (no result: HCV inhibitor, Sm TGR block)
Cc1ccc(CNC(=O)C2CC(c3cccc([N+](=O)[O-])c3)=NO2)o1 (stereo unspecified)	Sm TGR block 32µM
CCN(CC)CCCn1c2c(c(SCC(=O)Nc3ccc(OC(F)(F)F)cc3)nc1=O)CCC2	VACV Venus inh inconclusive, HCV inhibitor 10µM
Cc1oc(-c2ccc(C(F)(F)F)cc2)nc1CN(Cc1ccccn1)C[C@@H]1CCC(=O)N1	HCV inhibitor inconclusive, Sm TGR block inconclusive
Cc1cc(S(=O)(=O)N2CCN(c3ccc(F)cc3)CC2)ccc1-n1cnnn1	none
Cc1ccc(S(=O)(=O)/N=C(/Nc2cccc(C(=O)O)c2)c2ccccc2)cc1	none
O=C(c1ccc(CS(=O)c2ccccc2Cl)o1)N1CCN(c2cccc(Cl)c2)CC1 (stereo unspecified)	HCMV inh -93 (no result: HCV inhibitor)
Cn1c(=O)c2c(-c3ccccc3)n(-c3ccccc3N)cc2n(C)c1=O	none (no result: HCV inhibitor, Sm TGR block)
COc1ccc(-c2coc3c(C(=O)Nc4cccnc4)cccc23)c(C)c1	HCMV inh inconclusive, FMDV antiviral 20µM (no result: HCV inhibitor, Sm TGR block)
Cc1nn(C(C)(C)C)c(NC(=O)c2ccc(Cl)cc2Cl)c1Br	HCMV inh inconclusive
Cc1ccc(C2(c3noc(CN4CCC(c5ccncc5)CC4)n3)CCCC2)cc1	HCMV inh inconclusive, HCV inhibitor 10µM
Cn1c2c(c(=O)[nH]c1=O)C(c1cccc(O)c1)C1=C(N2)c2ccccc2C1=O (stereo unspecified)	Vaccinia mCherry inconclusive, HCMV inh -100, FMDV antiviral inconclusive, HCV inhibitor inconclusive
c1ccc2c(c1)oc1c(Nc3ccc(CN4CCOCC4)cc3)ncnc12	VACV Venus inh inconclusive, HCV inhibitor inconclusive (no result: Vaccinia mCherry)
C/C(CCc1ccccc1)=N\NC(=O)COc1ccccc1C	HCV inhibitor inconclusive
Cc1ccc(C(=O)NCc2ccc3c(c2)OCO3)o1	none
CC(C)=CCc1c(O)cc(O)c2c1OC(c1ccc(O)cc1)CC2=O (stereo unspecified)	HCV inhibitor inconclusive (no result: Sm TGR block)
COc1ccc(NC(=O)CCc2nnc3n(C)c(=O)c4sccc4n23)cc1	none (no result: HCV inhibitor)
CNc1nc(N)c([N+](=O)[O-])c(Nc2cccc(Cl)c2)n1	HCV inhibitor 8.91µM (no result: Vaccinia mCherry, VACV Venus inh)
Cc1cc(C)n(-c2cc(N3CCN(C(=O)c4cccc(Br)c4)CC3)ccc2[N+](=O)[O-])n1	FMDV antiviral 14µM, VACV Venus inh inconclusive, HCV inhibitor inconclusive
Cc1cccc(C(=O)Oc2ccccc2-c2nnco2)c1	none (no result: Vaccinia mCherry)
Oc1c(Br)cc(/C=N/n2c(-c3ccccc3)n[nH]c2=S)c(O)c1Br	none (no result: Vaccinia mCherry, HCMV inh, VACV Venus inh)
CCc1nnc(NC(=O)c2cc3ccccc3oc2=O)s1	none (no result: Vaccinia mCherry, VACV Venus inh)
O=c1oc2ccccc2c(Nc2ccc3ccccc3c2)c1[N+](=O)[O-]	HCV inhibitor inconclusive (no result: Vaccinia mCherry, HCMV inh, VACV Venus inh)
COc1ccc(C(=O)Nc2ccc(C)cc2C(=O)c2ccccc2)c(OC)c1	HCMV inh inconclusive, FMDV antiviral inconclusive
CC(=O)c1ccc(NC(=O)[C@@]2(CC(=O)O)CC(/C=C/c3ccccc3)=NO2)cc1	none (no result: Vaccinia mCherry, VACV Venus inh)
O=C(c1ccco1)N1CCN(c2ncnc3scc(-c4ccccc4)c23)CC1	FMDV antiviral inconclusive, HCV inhibitor inconclusive
CCOC(=O)C1CCCN(C(=O)c2cccs2)CC1 (stereo unspecified)	none (no result: HCV inhibitor, Sm TGR block)
CCOC(=O)C1=C(C)NC(SCC(=O)Nc2cc(C)on2)=C(C#N)C1c1cccs1 (stereo unspecified)	HCV inhibitor 10µM (no result: FMDV antiviral)
CCCOc1ccc(C2c3c(oc4ccccc4c3=O)C(=O)N2c2nc(C)c(C(=O)OCC)s2)cc1 (stereo unspecified)	none (no result: HCV inhibitor)
C=CCn1c(O)c(C(C)=NCCc2c[nH]c3ccccc23)c(=O)[nH]c1=O	none
Nc1ccn(C2OC(COC(=O)C34CC5CC(CC(C5)C3)C4)C(O)C2O)c(=O)n1 (stereo unspecified)	Vaccinia mCherry 0.32µM, HCMV inh -97, VACV Venus inh inconclusive (no result: Sm TGR block)
O=C(Nc1ccc(-c2csc(Nc3ccccc3)n2)cc1)c1cccc(C(F)(F)F)c1	Vaccinia mCherry inconclusive, HCMV inh -81, FMDV antiviral inconclusive, VACV Venus inh inconclusive, HCV inhibitor inconclusive
CCOC(=O)N1CCC(NC(=O)CCc2c(C)nc3c(c(C)nn3-c3ccccc3)c2C)CC1	none (no result: Sm TGR block)
O=C(c1ccc(S(=O)(=O)Cc2cc(F)ccc2F)c([N+](=O)[O-])c1)N1CCCC1	HCMV inh -75, Sm TGR block inconclusive
COc1ccc(C)cc1NC(=O)CSc1nc(=O)[nH]c2c1CCCC2	none (no result: HCV inhibitor)
Fc1ccc(-c2nc3nc4ccccc4nc3n2Cc2ccco2)cc1	Sm TGR block 20µM

Screening data (PubChem BioAssay)
